Screens (PubChem)
Most compounds without a hit are left out; they make up all but 13% or so of the library.
USP17 block – inhibitors of human USP17 deubiquitinase; inhibition, % at 50 µM; 47,000 tested, 6.5% active; purified USP17, Ub-rhodamine cleavage fluorescence, 3 h; Ubiquitin carboxyl-terminal hydrolase 17-like protein 5 (Homo sapiens), A8MUK1
USP10 block – inhibitors of human USP10 deubiquitinase; Ubiquitin carboxyl-terminal hydrolase 10 (Homo sapiens), Q14694; purified USP10, Ub-rhodamine fluorescence, 60 min; inhibition, % at 20 µM; 47,000 tested, 1.1% active
USP30 block – inhibitors of human USP30 deubiquitinase; purified USP30, Ub-rhodamine cleavage fluorescence; inhibition, % at 25 µM; 47,000 tested, 5.3% active
USP28 block – inhibitors of human USP28 deubiquitinase; Ubiquitin carboxyl-terminal hydrolase 28 (Homo sapiens), Q96RU2; purified USP28, Ub-rhodamine cleavage fluorescence, 30 min; inhibition, % at 25 µM; 47,000 tested, 3% active; AID 1645857, 2021
USP8 inh – inhibitors of human USP8 deubiquitinase; Ubiquitin carboxyl-terminal hydrolase 8 (Homo sapiens), P40818; inhibition, % at 20 µM; purified USP8, Ub-rhodamine cleavage fluorescence, 30 min; 47,000 tested, 4.2% active
Active calls of the source: *; i = inactive; nt = no result shown. No stated cut-off is given here; in the data, active means inhibition above about 30%; inactive means the rest.

SMILES | USP17 block | USP10 block | USP30 block | USP28 block | USP8 inh
NC(N)=NCCC(=O)N1CCn2nc(-c3ccc4ccccc4c3)cc2C1 | -28.0 | 0.6 | 40.1* | 44.5* | -173.3
NS(=O)(=O)c1cccc(NC(=O)/C=C/c2cn(-c3ccccc3)nc2-c2cccc([N+](=O)[O-])c2)c1 | 3.6 | 62.6* | 34.4* | 22.6 | 71.3*
Cc1nc(-c2ccc(NC(=O)N3CCCCC3)cc2)no1 | 19.6 | 3.2 | 27.6 | 22.5 | 27.0
CNC(=O)Cc1ccc(NC(=O)/C=C/c2cn(-c3ccccc3)nc2-c2ccc(F)cc2)cc1 | 4.4 | 10.3 | -1.9 | -4.4 | 33.6*
CCN(Cc1ccc(OC)cc1)S(=O)(=O)c1ccc(OC)c(-c2noc(C)n2)c1 | -1.9 | -1.2 | -2.6 | -18.6 | 3.7
Cc1cccc(C(C)C)c1NC(=O)CN1c2ccc(F)cc2-c2ccccc2S1(=O)=O | 2.6 | 5.9 | 30.1* | 4.6 | -3.4
CC(NC(=O)c1ccccc1)c1nc(-c2ccc(S(=O)(=O)N3CCCC3)cc2)no1 (stereo unspecified) | 43.5* | 12.8 | 16.8 | 15.9 | 12.3
O=c1c2ccsc2nc2n1CCN(Cc1cccc(F)c1F)CC2 | 4.2 | -2.0 | 2.1 | 6.0 | 8.0
CC1Oc2ccc(NC(=O)c3cccc(NC(=O)c4cccs4)c3)cc2NC1=O (stereo unspecified) | 38.3* | 2.0 | -3.7 | 0.8 | -16.3
O=c1c2ccsc2ncn1Cc1ccccc1F | -13.7 | -0.4 | 0.6 | 32.5* | 1.7
CNc1nc2c(c(=O)n1Cc1ccccc1)CN(S(=O)(=O)c1c(C)noc1C)CC2 | 4.7 | -0.2 | 21.1 | 7.2 | 5.6
O=C(COc1cccc(-n2cnnn2)c1)Nc1cccc(F)c1 | -6.0 | -0.9 | -3.2 | -3.8 | -23.4
Cc1ccc(CNC(=O)c2c(O)c3ccccc3[nH]c2=O)cc1 | 22.7 | 12.0 | 21.3 | 12.4 | 39.7*
CC(C)OCCCN1C(=O)c2[nH]nc(-c3ccccc3O)c2C1c1cccc(Cl)c1 (stereo unspecified) | 26.9 | 24.5 | 5.0 | 3.9 | 54.9*
CC(=O)C1=C(C)Oc2ncnc(N)c2C1c1ccco1 (stereo unspecified) | 4.3 | -3.8 | 19.3 | 11.5 | 0.0
CCC(CC)C(=O)N1CCC(c2nc3c(nnn3Cc3ccc(C)cc3)c(=O)[nH]2)CC1 | 13.3 | 8.1 | 29.6 | 13.3 | 19.5
O=C(/C=C/c1cn(-c2ccccc2)nc1-c1cc2ccccc2o1)NCc1ccccc1F | -13.4 | -10.1 | -7.5 | -5.4 | 8.6
CCCSc1nc(N)c2c3c(sc2n1)COC(C)(C)C3 | 46.9* | 3.1 | -13.1 | -10.8 | 3.5
CCOc1ccc(NC(=O)Cn2c(=O)n(CCCCC(=O)NCCc3ccccc3)c(=O)c3ccccc32)cc1 | 16.8 | 15.2 | 28.1 | 8.3 | 18.6
Cn1c(=O)[nH]c(=O)c2c1nc1n2CC(c2ccc(Cl)cc2)O1 (stereo unspecified) | -3.5 | 4.8 | 0.7 | -8.9 | -0.6
Cc1ccc(-c2cc(C(=O)N3CCc4ccccc4C3)nn2C2CCS(=O)(=O)C2)cc1 (stereo unspecified) | 8.8 | 9.0 | 31.2* | 15.9 | 7.8
COc1ccc(Cl)cc1NC(=O)Cn1c(=O)n(CCC(=O)N2CCc3ccccc3C2)c(=O)c2ccccc21 | 24.7 | 5.5 | 35.8* | 5.1 | 33.8*
CCc1ccc(Nc2cc(C(=O)NCCCOC(C)C)c3ccccc3n2)cc1 | 69.4* | 6.6 | -34.2 | 5.4 | 1.5
CC(C)CN1[C@H]2CCNCC[C@@H]2Oc2ccccc2S1(=O)=O | -7.0 | -9.5 | -116.7 | -17.7 | -12.7
Cc1nc(SCC(=O)NC2CCCC2)c2oc3ccccc3c2n1 | 24.6 | -0.8 | 38.3* | 12.6 | 17.0
SMILES | USP17 block | USP10 block | USP30 block | USP28 block | USP8 inh
COc1ccc(NC(=O)c2cc(S(=O)(=O)N(C)C)ccc2N2CCCC2)cc1Cl | 1.5 | 2.7 | 15.3 | 1.4 | 0.0
CNc1ncc(C(=O)c2ccc(Br)cc2)s1 | 47.4* | 1.2 | 39.2* | 2.8 | 15.9
CCOC(=O)c1noc2ncn(Cc3nc(-c4ccc(C)cc4)oc3C)c(=O)c12 | 31.0* | -2.1 | 34.6* | 12.5 | 6.4
CC(OC(=O)c1c2c(nc3ccccc13)CCCC2)C(=O)Nc1ccc(Cl)cc1Cl (stereo unspecified) | 30.5* | 0.2 | -5.4 | 4.5 | -11.6
Cc1ccc(NC(=O)COc2ccc(N3CC(C(N)=O)CC3=O)cc2)cc1C (stereo unspecified) | 15.0 | 1.7 | 16.8 | 14.7 | 14.3
COc1ccc(Cn2cccc(-c3nc(C4CC4)no3)c2=O)cc1F | 0.8 | 0.4 | 9.9 | 30.8* | 7.8
Cc1cc(C)n2cc(-c3sccc3Cl)c(C#N)c2n1 | 32.9* | -0.8 | -75.3 | 1.7 | -169.6
CCS(=O)(=O)N1CCCc2cc(C(=O)Nc3ccccc3OC)ccc21 | 16.9 | 0.0 | 12.7 | 9.4 | 19.9
O=C(Cc1nnc(NC(=O)Nc2cc(F)ccc2F)s1)NCc1ccccc1 | 11.5 | 12.6 | -9.7 | 6.1 | 11.6
O=C(NCc1ccc(Cl)cc1)c1cn2c(n1)CCCC2 | 7.6 | 0.6 | 8.2 | 5.6 | 7.3
NC(=O)C1CSC(c2ccccc2O)=N1 (stereo unspecified) | -2.9 | -7.9 | -5.9 | -3.1 | -13.6
CN1CCN(C(=O)CN2C(=O)C3CCCN3C(=O)c3cc(F)ccc32)CC1 (stereo unspecified) | 5.3 | -1.0 | 15.4 | -0.2 | 14.8
Cc1c(Cl)cccc1NC(=O)Cn1cc(C(=O)C2CC2)c2ccccc21 | 0.2 | 48.9* | 0.7 | -5.4 | 86.5*
COc1cc(O)cc2c1C(=O)O[C@@H](C[C@H]1CCC[C@H](C)O1)C2 | -11.0 | -1.2 | 0.1 | 4.3 | -0.7
CC1Oc2ccccc2C(=O)N(Cc2ccc([N+](=O)[O-])cc2)C1=O (stereo unspecified) | 2.7 | 7.2 | 28.1 | 73.7* | -72.1
O=C(c1ccccc1Cl)N1CCN(C23CC4CC(CC(C4)C2)C3)CC1 | -0.2 | -1.4 | 15.2 | 5.4 | 3.3
Cc1c(C(=O)Nc2ccn(C)n2)oc2ccc(Cl)cc12 | 28.1 | -2.9 | 0.0 | -4.7 | -4.0
O=C(C1CCCN(S(=O)(=O)N2CCOCC2)C1)N1CCN(Cc2ccc3c(c2)OCO3)CC1 (stereo unspecified) | 0.1 | -0.1 | 7.3 | 2.2 | 11.7
O=C(Nc1cccc2cn[nH]c12)c1cc(Cl)ccc1-n1cnnn1 | -15.5 | -7.2 | -77.1 | -27.1 | -4.0
Cc1cccc(C(=O)Nc2c(C(=O)NCc3ccccn3)[nH]c3ccccc23)c1 | -19.3 | -2.3 | -26.0 | -16.7 | -17.7
O=C(Cn1nnc(-c2ccc(F)cc2)n1)NCCc1ccccc1 | 73.8* | 3.7 | 1.8 | 3.5 | 3.7
O=C1CCCN1CCCNc1nc(CN2CCCCC2)nc2sc3c(c12)CCC3 | -18.0 | -0.1 | -68.1 | -32.8 | -10.9
CNc1cccc(C2CN(C(=O)c3n[nH]c4c3CCC4)CCO2)n1 (stereo unspecified) | -5.2 | -2.2 | -6.5 | -6.0 | 0.0
CC1(C)O[C@@H](C2CCN(Cc3ccccn3)CC2)C2CC1C[C@H](O)[C@@]2(C)O (stereo partly specified) | -21.6 | -11.2 | -85.9 | -15.7 | -20.3
COC(=O)CCSc1nc2cc(OC)c(OC)cc2c(=N)n1Cc1cccc(C(F)(F)F)c1 | -13.2 | 6.8 | -27.5 | -30.7 | -4.8
Fc1ccc(-c2nsc3c(N4CCCC4)ncnc23)cc1 | 32.0* | -1.5 | 19.0 | 2.4 | -0.4
